Laboratory results from ChEMBL document CHEMBL5724796, “Tm Shift (DSF) assay results for EUbOPEN Chemogenomics Library” (2024).
Non-standard residues stand in square brackets, D forms with d. Residues, ends and D or L forms follow the SMILES beside them. *: point of attachment. Benzoyl(4-tBu) = CC(C)(C)c1ccc(C(=O)*)cc1; Lys(Et2) = CCN(CC)CCCC[C@H](N)C(=O)O; Cbz = O=C(OCc1ccccc1)*; CH2Cl = ClC*; CH2F = FC*

What follows are compounds tested against T1, Transcription intermediary factor 1-alpha (Homo sapiens) (UniProt O15164). Settings: Compound concentration 20.0 uM.
T1 sequence (whole entry): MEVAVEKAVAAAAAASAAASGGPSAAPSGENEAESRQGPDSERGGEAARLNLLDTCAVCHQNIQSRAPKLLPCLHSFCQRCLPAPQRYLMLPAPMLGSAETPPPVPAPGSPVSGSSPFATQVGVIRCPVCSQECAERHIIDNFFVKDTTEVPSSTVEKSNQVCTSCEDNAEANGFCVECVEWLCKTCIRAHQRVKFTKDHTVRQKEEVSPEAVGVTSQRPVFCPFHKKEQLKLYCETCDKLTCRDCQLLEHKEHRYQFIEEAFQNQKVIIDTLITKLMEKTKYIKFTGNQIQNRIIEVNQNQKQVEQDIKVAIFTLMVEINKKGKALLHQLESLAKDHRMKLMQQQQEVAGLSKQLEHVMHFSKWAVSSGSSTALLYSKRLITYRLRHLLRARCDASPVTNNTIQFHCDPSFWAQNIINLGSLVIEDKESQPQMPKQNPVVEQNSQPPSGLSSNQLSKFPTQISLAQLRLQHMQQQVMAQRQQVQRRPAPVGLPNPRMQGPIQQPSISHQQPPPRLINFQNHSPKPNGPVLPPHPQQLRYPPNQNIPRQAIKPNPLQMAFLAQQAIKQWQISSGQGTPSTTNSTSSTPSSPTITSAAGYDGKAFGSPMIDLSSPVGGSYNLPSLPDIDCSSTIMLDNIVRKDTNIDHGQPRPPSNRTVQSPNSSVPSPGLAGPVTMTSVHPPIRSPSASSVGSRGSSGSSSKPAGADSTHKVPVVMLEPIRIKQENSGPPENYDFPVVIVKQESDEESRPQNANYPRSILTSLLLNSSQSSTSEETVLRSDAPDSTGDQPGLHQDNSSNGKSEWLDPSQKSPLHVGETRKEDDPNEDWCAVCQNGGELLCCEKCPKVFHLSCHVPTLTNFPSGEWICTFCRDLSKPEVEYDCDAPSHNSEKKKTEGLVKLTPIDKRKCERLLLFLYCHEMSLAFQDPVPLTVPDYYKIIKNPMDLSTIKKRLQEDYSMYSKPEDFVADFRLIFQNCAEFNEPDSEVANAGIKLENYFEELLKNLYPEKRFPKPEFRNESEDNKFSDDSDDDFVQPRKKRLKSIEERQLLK
Work on `O=C(NCC1CCOCC1)c1n[nH]cc1NC(=O)c1c(F)cccc1F` yielded a ΔTm of -0.72 °C.
`Oc1ccc(-c2c(-c3ccccc3)nn3c(C(F)(F)F)cc(C(F)(F)F)nc23)cc1` showed a ΔTm of -0.6 °C.
Compound `CNC(=O)O[C@H]1COc2ccc(N3CCN(C4COC4)CC3)cc2[C@@H]1NC(=O)c1ccc(F)cc1` has a ΔTm of -0.51 °C.
In the case of `CN(CCCCCCNc1ccnc2cc(Cl)ccc12)CCCCCCNc1ccnc2cc(Cl)ccc12`, the ΔTm is reported as 0.54 °C.
Compound `COc1cc(-c2cn(C)c(=O)c3cnccc23)cc(OC)c1CN(C)CC(=O)NCCOCCOCCNc1cccc2c1C(=O)N(C1CCC(=O)NC1=O)C2=O` (centres undefined) has a ΔTm of -0.75 °C.
`CC(C)c1c(-c2cnn(C(C)(C)C)c2)[nH]c2c(C#N)cnn2c1=O` was tested, and the ΔTm was 0.36 °C.
`CS(=O)(=O)c1ccc(-c2nnc(C=Cc3nnc(-c4ccc(C#N)cc4)o3)n2-c2ccccc2Cl)nc1` was tested, and the ΔTm was 0.34 °C.
In the case of `O=C(N1CCCCC1c1ccccc1)n1cc(-c2ccc(-c3cccc(CO)c3)cc2)nn1` (centres undefined), the ΔTm is reported as 2.17 °C.
In the case of `CS(=O)(=O)c1ccc(Oc2cc(F)cc(C#N)c2)c2c1C(O)C(F)C2` (centres undefined), the ΔTm is reported as -0.39 °C.
Work on `NS(=O)(=O)c1cc(-c2nnn[nH]2)c(NCc2cccs2)cc1Cl` yielded a ΔTm of 0 °C.
`CCn1nc(C2CC2)cc1Nc1nc(C(=O)NC)nc2[nH]c3cc(-c4c(C)noc4C)c(OC)cc3c12` was tested, and the ΔTm was 0 °C.
Work on `COCCOCCn1nc2c(c1C)-c1c(Cl)ccc3c1c(C)c(C(=O)O)n3CCCOc1cc(cc3c(F)c(Cl)ccc13)CCc1cc(nn1C)CSC2` yielded a ΔTm of -3.03 °C.
For `CN(CC[C@@H](Oc1ccc(-c2ccccc2)cc1)c1ccc(F)cc1)CC(=O)O`, the ΔTm was 2.77 °C.
In the case of `Cc1ccsc1C(=CCCN1CCC[C@@H](C(=O)O)C1)c1sccc1C`, the ΔTm is reported as 0.76 °C.
`O=C1Nc2ccccc2C2(CCN(CC(Cc3ccccc3)Nc3nc4ccc(F)cc4s3)CC2)N1` (centres undefined) showed a ΔTm of 0.18 °C.
For `CCCOc1cccc(Oc2cc3c(cc2NS(=O)(=O)c2cccc(C(=O)NCCOCCOCCOCC(=O)N[C@H](C(=O)N4C[C@H](O)C[C@H]4C(=O)NCc4ccc(-c5scnc5C)cc4)C(C)(C)C)c2)n(C)c(=O)n3C)c1`, the ΔTm was -3.82 °C.
Compound `CN(CCC(Oc1ccc(-c2ccccc2)cc1)c1ccc(F)cc1)CC(=O)O` (centres undefined) has a ΔTm of -0.18 °C.
With `C[C@]1(c2nc3c(C(N)=O)cccc3[nH]2)CCCN1` the ΔTm was 1.28 °C.
`CCN(CC)CCCC[C@H](NC(=O)[C@H](CC(C)C)NC(=O)[C@H](C)NC(=O)[C@H](Cc1ccccc1)NC(=O)c1ccc(C(C)(C)C)cc1)C(=O)N[C@@H](CO)C(=O)OC` ({Benzoyl(4-tBu)}-FAL[Lys(Et2)]S-OMe) was tested, and the ΔTm was -1.11 °C.
Compound `CN1CC(=O)N2[C@H](c3ccc4c(c3)OCO4)c3[nH]c4ccccc4c3C[C@@H]2C1=O` has a ΔTm of -0.6 °C.
`CC(=O)N[C@@H](Cc1ccccc1)C(=O)N[C@@H](CC(C)C)C(=O)N[C@H](C(=O)N[C@@H](CC(=O)O)C(=O)CCl)[C@@H](C)O` (Ac-FLTD-CH2Cl) was tested, and the ΔTm was -0.91 °C.
Work on `CCOC(=O)Oc1c(OC)cc(C(=O)O[C@H]2C[C@H]3CN4CCc5c([nH]c6cc(OC)ccc56)[C@@H]4C[C@H]3[C@@H](C(=O)OC)[C@@H]2OC)cc1OC` yielded a ΔTm of 0.01 °C.
`COC(=O)CC[C@H](NC(=O)[C@H](C)NC(=O)OCc1ccccc1)C(=O)N[C@H](C(=O)N[C@@H](CC(=O)OC)C(=O)CF)C(C)C` (Cbz-AE(OMe)VD(OMe)-CH2F) showed a ΔTm of -1.06 °C.
For `CCN(c1cc(-c2ccc(CN3CCOCC3)cc2)cc(C(=O)NCc2c(C)cc(C)[nH]c2=O)c1C)C1CCOCC1`, the ΔTm was -2.54 °C.
`Cc1cccc(N/N=C(\C(=O)c2cccs2)C(=O)C(F)(F)F)c1` showed a ΔTm of -1.89 °C.
With `CCN(CC)c1ccc(C2=NNC(=O)C[C@H]2C)cc1[N+](=O)[O-]` the ΔTm was -0.15 °C.
With `CCC(=O)N1CCOc2c(cc(-c3cc(OC)cc(OC)c3)cc2C(=O)N[C@H]2CCCN(C)C2)C1` the ΔTm was -2.74 °C.
`CCN(C(=O)c1cc(F)ccc1Oc1cncnc1N1CC2(CCN(C[C@H]3CC[C@H](NS(=O)(=O)CC)CC3)CC2)C1)C(C)C` gave a ΔTm of 0.24 °C.
`C[C@H](NC(=O)c1cn(C2(C#N)CC2)cn1)C(=O)Nc1nc(-c2cccc(-c3ccn(C)n3)c2)cs1` was tested, and the ΔTm was -0.79 °C.
For `N#Cc1ccc(-c2c3n(c4cccnc24)CCN(C2CC2)C3=O)cc1F`, the ΔTm was 0.73 °C.
`CC1(C)Cn2nc(-c3ccc(F)cn3)c(-c3ccnc4[nH]ncc34)c2CO1` gave a ΔTm of -1.54 °C.
`O=C(NCCCOc1ccc2[nH]c(=O)ccc2c1)N(C1CC1)[C@@H]1CCCC[C@H]1O` was tested, and the ΔTm was 0.02 °C.
`CC(C)(C)OC(=O)NCCCCCN(CCc1ccccc1)C(=O)n1cc(-c2ccc(OC(F)(F)F)cc2)nn1` gave a ΔTm of 0.4 °C.
`CCCCCCNC(=O)n1cc(F)c(=O)[nH]c1=O` gave a ΔTm of 0.05 °C.
`CNC(=O)N1CCc2c(c(N3CCCc4cc(-c5cnn(C)c5)c(C(F)F)cc43)nn2C2CCOCC2)C1` showed a ΔTm of -2.05 °C.
`CNCC[C@@H](Oc1ccccc1C)c1ccccc1` was tested, and the ΔTm was 0.48 °C.
Work on `CC1C(C#N)=C(N)OC2=C1C(=O)CC(c1cccc3ccccc13)C2` (centres undefined) yielded a ΔTm of -1.61 °C.
Work on `Cn1nc2c(=O)n(CC3(O)CCN(C(=O)C[C@H](c4ccccc4)C(F)(F)F)CC3)cnc2c1-c1ccc(CN)cc1` yielded a ΔTm of -0.47 °C.
`CCCCCCCCCCCCC/C=C/[C@@H](O)[C@H](CO)NC(=O)CCl` was tested, and the ΔTm was -0.39 °C.
